This is part of a sample that, as a whole, favours compounds with a hit. Of some 83,000 tested, about 20% had one in any assay.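 Treatment: one concentration, 48 hours, 96-well format. Scoring: percent growth, with anything below 10 considered active.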 A number with no mark means an inactive call. Activity calls are given as the source filed them.

Test systems include NCI-H23 lung; NCI-H226 lung; NCI-H322M lung; HOP-62 NSCLC; NCI-H460 lung; HOP-92 NSCLC; NCI-H522 lung; A549/ATCC NSCLC; 786-0 renal; COLO 205 colon; DU-145 prostate; K-562 leukemia; MALME-3M melanoma; MDA-MB-231 breast; RXF 393 renal; SF-268 CNS; SF-295 CNS; SF-539 CNS; UACC-257 melanoma; M14 melanoma.
Test in all cases: NCI-60 one-dose screen, 48 h (100 = growth as untreated, 0 = no growth, -100 = all killed)
What all share (conditions): 10 µM unless noted

Turning to `O=C(CSc1nc2ccccc2c(=O)n1CCc1ccccc1)Nc1ccc(S(=O)(=O)Nc2ccc(Cl)nn2)cc1`, the growth in the experiment with NCI-H23 lung is 89.9%; with NCI-H226 lung, 88.1%; in the experiment on NCI-H322M lung it was 92.8%; with HOP-62 NSCLC, 95.8%; in the experiment with NCI-H460 lung, 101%; in the experiment on HOP-92 NSCLC it was 79.7%. Besides, the growth is 87.1% in the experiment with NCI-H522 lung; 91.9% with A549/ATCC NSCLC; 102% in the experiment with 786-0 renal; 101% in the experiment with COLO 205 colon; 105% in the experiment on DU-145 prostate; 87.2% in the experiment with K-562 leukemia. Moreover, the growth was 96.5% in the experiment on MALME-3M melanoma; 94.7% in the experiment on MDA-MB-231 breast; 86.5% in the experiment with RXF 393 renal; 96.7% in the experiment on SF-268 CNS; 95.3% in the experiment on SF-295 CNS; 92.3% in the experiment with SF-539 CNS. Besides, the growth with UACC-257 melanoma was 99.3%; in the experiment with M14 melanoma, 96.2%.
With `COc1cc(/C=C2/C(=O)Nc3ccc(Cl)cc32)ccc1OCc1ccc(Cl)cc1`, the growth in the experiment on NCI-H23 lung was 81.2%; in the experiment with NCI-H226 lung it was 95.7%; in the experiment on NCI-H322M lung it was 89.3%; in the experiment on HOP-62 NSCLC it was 92.1%; with NCI-H460 lung, 70.5%; in the experiment with HOP-92 NSCLC, 88.3%. In addition, the growth was 87.9% with NCI-H522 lung; 84.9% in the experiment with A549/ATCC NSCLC; 100% in the experiment with 786-0 renal; 93.4% in the experiment with COLO 205 colon; 89.5% in the experiment on DU-145 prostate; 88.6% with K-562 leukemia. Moreover, the growth was 82.3% in the experiment with MALME-3M melanoma; 86.9% in the experiment on MDA-MB-231 breast; 93.4% in the experiment with RXF 393 renal; 90.2% with SF-268 CNS; 97.7% in the experiment with SF-295 CNS; 92.2% in the experiment on SF-539 CNS. The growth in the experiment with UACC-257 melanoma is 102%; with M14 melanoma it was 96.4%.
For the compound `C#Cc1nc(/C=C/CCCCCCC(=O)NO)cs1`, the growth in the experiment with NCI-H23 lung was -34.2% (active); in the experiment with NCI-H226 lung, 87.6%; in the experiment with NCI-H322M lung, 85.2%; in the experiment with HOP-62 NSCLC, 73.4%; with NCI-H460 lung, 51.8%; in the experiment on HOP-92 NSCLC it was -52.3% (active). For the same compound, the growth in the experiment on NCI-H522 lung was -61.4% (active); in the experiment with A549/ATCC NSCLC, 61.6%; in the experiment on 786-0 renal, -87.8% (active); with COLO 205 colon it was 81.8%; in the experiment on DU-145 prostate, 23.8%; with K-562 leukemia it was 13.1%. Also, the growth in the experiment with MALME-3M melanoma is 22%; in the experiment with MDA-MB-231 breast, -31% (active); in the experiment with RXF 393 renal, -6.54% (active); in the experiment on SF-268 CNS, 83.2%; with SF-295 CNS, 82.5%; with SF-539 CNS it was -89.4% (active). Moreover, the growth in the experiment on UACC-257 melanoma was 56.6%; in the experiment on M14 melanoma it was 62.4%.
Turning to `CC(C)(C)c1cc(NC(=O)Nc2ccc(-c3cn4c5c(sc4n3)CCc3c[nH]cc3-5)cc2)no1`, the growth in the experiment with NCI-H23 lung was 13.9%; in the experiment with NCI-H226 lung, 33.9%; in the experiment on NCI-H322M lung, 47.6%; in the experiment with HOP-62 NSCLC, -28.1% (active); in the experiment with NCI-H460 lung, 4.38% (active); in the experiment with HOP-92 NSCLC, 23.5%. Also, the growth with NCI-H522 lung is 32.4%; with A549/ATCC NSCLC it was 28.7%; in the experiment with 786-0 renal, -29.4% (active); with COLO 205 colon, -17.2% (active); with DU-145 prostate, 32.6%; with K-562 leukemia it was 1.04% (active). Further, the growth was 0.464% (active) in the experiment on MALME-3M melanoma; 30.3% in the experiment with MDA-MB-231 breast; -24.4% (active) with RXF 393 renal; 32.7% in the experiment with SF-268 CNS; -56.5% (active) in the experiment on SF-295 CNS; -4.46% (active) in the experiment with SF-539 CNS. In addition, the growth was 32.3% in the experiment on UACC-257 melanoma and 6.95% (active) in the experiment with M14 melanoma.
As to `Clc1ccc2[nH]cc(-c3nn4cc(-c5cccnc5)nc4s3)c2c1`, the growth was 92.8% in the experiment with NCI-H23 lung; 96.5% with NCI-H226 lung; 98% in the experiment on NCI-H322M lung; 82.2% with HOP-62 NSCLC; 99.9% in the experiment on NCI-H460 lung; 83.6% in the experiment with HOP-92 NSCLC. In addition, the growth in the experiment on NCI-H522 lung is 97.1%; in the experiment on A549/ATCC NSCLC, 99.4%; in the experiment on 786-0 renal it was 113%; with COLO 205 colon, 88.9%; in the experiment with DU-145 prostate, 107%; in the experiment with K-562 leukemia it was 94.7%. In addition, the growth in the experiment with MALME-3M melanoma was 90.6%; with MDA-MB-231 breast it was 71.7%; in the experiment with RXF 393 renal, 113%; in the experiment on SF-268 CNS, 107%; in the experiment on SF-295 CNS it was 96.7%; in the experiment on SF-539 CNS, 95.6%. Further, the growth in the experiment on UACC-257 melanoma was 109%; in the experiment with M14 melanoma, 99.2%.
As to `Fc1ccc2nc(-c3cnn4cccnc34)sc2c1`, the growth is 93.3% in the experiment on NCI-H23 lung; 83.1% in the experiment with NCI-H226 lung; 67.5% in the experiment on NCI-H322M lung; 85.1% with HOP-62 NSCLC; 88.2% in the experiment with NCI-H460 lung; 78.9% with HOP-92 NSCLC. Moreover, the growth in the experiment on NCI-H522 lung is 93.5%; in the experiment on A549/ATCC NSCLC, 81%; in the experiment on 786-0 renal, 101%; in the experiment on COLO 205 colon, 102%; in the experiment on DU-145 prostate, 103%; in the experiment on K-562 leukemia, 86.2%. Moreover, the growth in the experiment with MALME-3M melanoma is 108%; in the experiment with MDA-MB-231 breast, 84.3%; in the experiment on RXF 393 renal it was 92.9%; with SF-268 CNS, 82.5%; in the experiment on SF-295 CNS it was 100%; in the experiment on SF-539 CNS it was 86.7%. Besides, the results for the growth in the experiment with UACC-257 melanoma and in the experiment on M14 melanoma were 100% and 101%, respectively.
As for `C[C@H]1OCC2(CCN(c3cnc(C(=O)Nc4cc(F)cc5cccnc45)cn3)CC2)[C@H]1N`, the growth with NCI-H23 lung is 75.3%; in the experiment on NCI-H226 lung it was 80%; with NCI-H322M lung it was 81.4%; with HOP-62 NSCLC, 84.1%; in the experiment with NCI-H460 lung, 89.1%; in the experiment on HOP-92 NSCLC, 34.7%. Besides, the growth in the experiment on NCI-H522 lung is 31.6%; with A549/ATCC NSCLC, 77.3%; in the experiment with 786-0 renal, 60.1%; with COLO 205 colon, 13.3%; with DU-145 prostate, 78.2%; in the experiment with K-562 leukemia, 6.28% (active). For the same compound, the growth with MALME-3M melanoma was 48.1%; in the experiment with MDA-MB-231 breast it was 31.6%; with RXF 393 renal, 58.4%; in the experiment on SF-268 CNS it was 72.2%; in the experiment with SF-295 CNS it was 92.2%; in the experiment on SF-539 CNS it was 68.4%. Further, the growth in the experiment with UACC-257 melanoma is 101%; in the experiment on M14 melanoma, 71.2%.

Source of the values: PubChem BioAssay (NCI).
